Test results: PubChem BioAssay AID1942 (Johns Hopkins Ion Channel Center, 2009)
The campaign covered roughly 2,400 compounds. About 580 (24%) were called active.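 Rule for the calls: active = activity change at or above the mean plus 3 SD of buffer wells without dofetilide, per plate; inactive = the rest.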 A selection follows.

target: Potassium voltage-gated channel subfamily KQT member 2 (Rattus norvegicus) (UniProt O88943); experiment: rat KCNQ2 channel activation by compounds alone, confirmation, counter-screen for hERG block protector project, cell-based, CHO, FluxOR thallium flux (AID 1942); details: CHO-KCNQ2 cells, FluxOR thallium flux fluorescence; at 10 µM; stronger effect = higher value;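 note: normalized value minus buffer-control mean plus three SD of buffer wells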
Sequence (O88943 whole entry, looked up): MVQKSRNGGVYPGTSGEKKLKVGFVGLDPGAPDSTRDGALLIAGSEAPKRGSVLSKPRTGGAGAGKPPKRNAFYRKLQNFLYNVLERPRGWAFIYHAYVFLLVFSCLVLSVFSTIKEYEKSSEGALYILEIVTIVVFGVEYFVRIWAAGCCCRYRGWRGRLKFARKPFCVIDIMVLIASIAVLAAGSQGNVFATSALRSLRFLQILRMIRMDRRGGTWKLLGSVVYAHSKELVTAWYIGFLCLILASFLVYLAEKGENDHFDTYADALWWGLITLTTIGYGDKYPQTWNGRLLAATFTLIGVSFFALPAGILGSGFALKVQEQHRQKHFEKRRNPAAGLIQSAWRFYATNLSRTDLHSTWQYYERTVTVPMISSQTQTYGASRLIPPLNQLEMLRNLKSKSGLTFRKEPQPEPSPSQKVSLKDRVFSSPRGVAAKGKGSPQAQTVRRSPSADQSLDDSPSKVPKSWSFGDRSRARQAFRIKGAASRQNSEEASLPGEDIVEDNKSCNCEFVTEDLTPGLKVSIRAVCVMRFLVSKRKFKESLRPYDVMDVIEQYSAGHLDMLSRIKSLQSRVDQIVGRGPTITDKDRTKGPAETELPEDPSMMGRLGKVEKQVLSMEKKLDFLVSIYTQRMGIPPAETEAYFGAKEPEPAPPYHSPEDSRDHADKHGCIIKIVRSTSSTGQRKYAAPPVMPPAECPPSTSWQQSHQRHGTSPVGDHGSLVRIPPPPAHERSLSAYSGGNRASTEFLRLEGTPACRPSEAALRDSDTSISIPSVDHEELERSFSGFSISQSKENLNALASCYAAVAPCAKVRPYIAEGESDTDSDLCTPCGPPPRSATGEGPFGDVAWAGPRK

Row | Compound | activity change, less the hit threshold
1 | O=c1c([N+](=O)[O-])c(N2CCCCC2)c2ccccc2n1-c1ccccc1 | -20.7% (inactive)
2 | COc1ccc(-n2nc(C(=O)NCC(=O)NCc3ccc(F)cc3)c3ccccc3c2=O)cc1OC | -10.3% (inactive)
3 | CCSc1nc2c(c(=O)[nH]1)C(c1ccc(C)cc1)C1=C(CCCC1=O)N2 (configuration not stated) | -8.9% (inactive)
4 | CCOC(=O)c1nnn(CC(=O)Nc2cccc(F)c2)c1C(=O)OCC | -9.5% (inactive)
5 | CC1(C)CC(=O)c2c(nn(-c3ccccc3)c2-c2ccncc2)C1 | -16.4% (inactive)
6 | CC(=O)Oc1c(-c2ccc(Br)o2)oc2ccccc2c1=O | 99.4% (active)
7 | Cc1cccc(C(=O)NC(=S)N2CCc3ccccc3C2)c1 | 20.8% (active)
8 | Cc1cc(C)nc(NS(=O)(=O)c2ccc(NC(=O)Cc3ccccc3)cc2)n1 | -11.1% (inactive)
9 | Cc1ccc(O)c(Sc2cc(C)ccc2O)c1 | 2% (active)
10 | CCOc1ccccc1CNC(=O)CNC(=O)c1cccs1 | -20.9% (inactive)
11 | C=CCn1c(=S)[nH]c2nc3c(cc2c1=O)CCCC3 | -7.5% (inactive)
12 | Oc1c(Cl)cc(Cl)cc1/C=N/c1ncn[nH]1 | 23.9% (active)
13 | C=CCn1c(-c2cc(-c3ccc(C)cc3)nc3ccccc23)n[nH]c1=S | -9.8% (inactive)
14 | O=C(NCC1CCS(=O)(=O)C1)Oc1ccccc1 (configuration not stated) | -12.4% (inactive)
15 | C=C(C)CNC(=S)Nc1nc2c(cc1C(=O)OCC)CCCC2 | -9.5% (inactive)
16 | COc1cc(/C=C/C(=O)O)ccc1OS(=O)(=O)c1cc(C)ccc1C | -16.4% (inactive)
17 | Cc1nc(-c2nc(-c3c(C(=O)NNC(=O)c4ccc(Cl)cc4)noc3C)cs2)cs1 | -1.2% (inactive)
18 | Cc1ccc(NC(=O)CN2C(=O)S/C(=C\c3ccc(-c4cccc(C(=O)O)c4C)o3)C2=O)cc1 | -27% (inactive)
19 | CCc1ccc(C(C)NC(=O)c2ccc(F)cc2)cc1 (configuration not stated) | 21.6% (active)
20 | C=CCn1c(SCC(=O)NCC2CCCO2)nnc1-c1ccccc1 (configuration not stated) | -13% (inactive)
21 | C/C(=C\C(=O)c1ccccc1)NNC(=O)c1ccc(Cl)cc1 | -3.2% (inactive)
22 | CN1C(=O)NC(c2cccc([N+](=O)[O-])c2)C2=C1CC(C)(C)CC2=O (configuration not stated) | -22.1% (inactive)
23 | Cc1ccc(NC(=O)c2cc(NC(=O)/C=C\C(=O)O)ccc2N2CCCCC2)cc1 | 3.1% (active)
24 | CCOc1ccc2nc(N3C(=O)/C(=C/c4ccccc4)NC3=S)sc2c1 | -26.6% (inactive)
25 | COc1cc(OC)cc(C(=O)O/N=C(\N)c2cccc(C)c2)c1 | -9.7% (inactive)
26 | O=C(COc1ccccc1Cl)NC(=S)Nc1ccccc1N1CCCC1 | -15.7% (inactive)

Row | Compound | activity change, less the hit threshold
27 | Cc1ccc(-c2nc3c(Cl)cc(Cl)cc3c(=O)n2O)cc1 | 142% (active)
28 | O=C(NC(=S)NCc1ccc(-c2nc3ccccc3s2)cc1)c1ccco1 | -16% (inactive)
29 | O=C(NC(=S)N(CCCCO)C1CCCCC1)c1sc2ccccc2c1Cl | 26% (active)
30 | CC(C)(C)c1csc(NC(=O)C2=COCCO2)n1 | -13% (inactive)
31 | Cc1cc(C(=O)Nc2cccc3ccccc23)c(C)o1 | -28.1% (inactive)
32 | CCn1nnnc1SCC(=O)N1c2ccccc2Sc2ccccc21 | -16.2% (inactive)
33 | C/C(Cl)=C\Cn1c(O)c(N=NC(N)=S)c2cc(Br)ccc21 | 16.1% (active)
34 | Cc1ccc(NC(=O)c2ccc(CNS(=O)(=O)c3cccc(C(F)(F)F)c3)cc2)cc1 | -15.6% (inactive)
35 | Cn1cc(/C=N/n2cnc3scc(-c4ccc(Cl)cc4)c3c2=O)c2ccccc21 | -18.8% (inactive)
36 | CC(NC(=O)c1ccc(F)cc1)c1ccc2c(c1)CCCC2 (configuration not stated) | 26.1% (active)
37 | CCOc1ccc(NC(=O)CSc2nc3nc(C)cc(C)n3n2)cc1 | -14.8% (inactive)
38 | Cc1cccc(NC(=S)NC(=O)c2ccco2)c1C | 54.7% (active)
39 | CCNC(=S)Nc1scc(-c2ccccc2)c1C(=O)OCC | 10.6% (active)
40 | Cc1ccc(C(=O)NC(=S)N(C)C2CCCCC2)cc1Br | 2.9% (active)
41 | CCC(C)Sc1nc2c([nH]c3ccccc32)c(=O)n1C (configuration not stated) | -19.6% (inactive)
42 | O=C(O)Cn1cc(CN2CCOCC2)c2ccccc21 | -20.4% (inactive)
43 | O=C(COc1ccc(Cl)cc1Cl)Nc1cccnc1 | -20.4% (inactive)
44 | O=C(N/N=C/c1ccccn1)c1sc2ccccc2c1Cl | 27.4% (active)
45 | Cc1ccc(OCC(=O)NC(=S)Nc2ccc(Br)cn2)cc1C | -11.2% (inactive)
46 | O=c1c2ccccc2[nH]c(=S)n1CCC1=CCCCC1 | 18% (active)
47 | Cc1ccc(N=Cc2cc(Cl)cc(Cl)c2O)nc1 | 22.5% (active)
48 | O=S(=O)(NC(=S)NC1CCCCC1)c1ccc(Br)cc1 | 5.4% (active)
49 | COc1ccccc1NC(=O)C1CCCN1C(=O)Nc1ccc(F)cc1 (configuration not stated) | -19.8% (inactive)
50 | O=C(NCc1cccs1)C1CCC(CNS(=O)(=O)c2cccs2)CC1 (configuration not stated) | -28.1% (inactive)
51 | C/C(=C/CCC(C)[C@H]1CC[C@@]2(C)C3=C(CC[C@]12C)[C@@]1(C)CCC(=O)C(C)(C)[C@@H]1CC3)C(=O)O (some centres not stated) | -36.3% (inactive)
52 | Cc1cc(C)n2nc(SCC(=O)NC3CCCCC3C)nc2n1 (configuration not stated) | -30.3% (inactive)

Row | Compound | activity change, less the hit threshold
53 | COc1ccccc1CNC(=O)CCCC(=O)n1ncc2cc(C)ccc21 | -14.9% (inactive)
54 | CC(C1CC2CCC1C2)n1c(-c2cccs2)n[nH]c1=S (configuration not stated) | -7.9% (inactive)
55 | CCCCC(CC)CNC(=O)Cn1c(=S)[nH]c2ncccc2c1=O (configuration not stated) | -9.7% (inactive)
56 | CCOc1nc(-c2ccccc2)ccc1-c1noc(COC)n1 | -13.5% (inactive)
57 | CC(C)(C)c1ccccc1NC(=S)NC1CCCC1 | -7.6% (inactive)
58 | CCCCc1c(O)nc(SCC(=O)O)[nH]c1=O | -17.9% (inactive)
59 | Cc1cc(N2CCN(C)CC2)nc(N2CCOCC2)n1 | -10% (inactive)
60 | COc1cccc2sc(Nc3nnc(-c4cccs4)o3)nc12 | 53.9% (active)
61 | CC1CCc2c(sc(NS(=O)(=O)c3ccccc3)c2C(=O)OC(C)C)C1 (configuration not stated) | 8.2% (active)
62 | Cc1cc(C(=O)NCCN2C(=O)S/C(=C\c3cccs3)C2=O)ccc1[N+](=O)[O-] | -16.8% (inactive)
63 | C=CCN(CC=C)C(=S)NC(=O)c1ccc(-c2ccccc2)cc1 | 21% (active)
64 | C=CCn1c(=S)[nH]c2ccc(Br)cc2c1=O | 12.4% (active)
65 | CSc1nc2c(c(=O)[nH]1)C(c1ccc(Br)cc1)CC(=O)N2 (configuration not stated) | -18.9% (inactive)
66 | Cc1cc(OCC(=O)Nc2cc(S(=O)(=O)N3CCOCC3)ccc2N2CCCC2)ccc1C(C)C | -14.1% (inactive)
67 | CC(=O)c1n[nH]nc1NC(=O)c1ccccc1 | -9.7% (inactive)
68 | S=c1[nH]cnc2scc(-c3ccc(Br)cc3)c12 | 4.9% (active)
69 | CC1CCN(C(=O)CSc2nnc(CNC(=O)c3ccco3)o2)CC1 | -12.8% (inactive)
70 | CCOc1ccc(NC(=S)NS(=O)(=O)c2cc(Br)ccc2OCC)cc1 | 35.9% (active)
71 | CCc1ccc(NC(=O)C(=O)NNC(=O)COc2cccc(OC)c2)cc1 | 14.3% (active)
72 | CN(C)S(=O)(=O)c1cc(NC2CC(=O)N(c3ccc(F)cc3)C2=O)ccc1Cl (configuration not stated) | -7.3% (inactive)
73 | Cc1ccc(CNC(=O)CN(C(=O)C2(C)CC(=O)N=C3C=CC=CN32)c2ccccc2F)cc1 (configuration not stated) | -10.9% (inactive)
74 | Fc1cccc2sc(Nc3nc4c(F)cccc4s3)nc12 | 0.7% (active)
75 | O=C(O)c1cc(/C=N\O)ccc1OCc1ccccc1 | -16.1% (inactive)
76 | COc1cc(C2C(C#N)=C(N)Oc3c2ccc2ccccc32)ccc1OCC(=O)Nc1ccc(C)cc1 (configuration not stated) | -15.1% (inactive)
77 | COc1ccccc1NC(=O)C(=O)NNC(=O)c1ccco1 | 24.1% (active)
78 | C/C(=N\Nc1nc2ccccc2s1)c1ccc(Br)s1 | -5.9% (inactive)

Row | Compound | activity change, less the hit threshold
79 | Cc1onc(-c2ccccc2)c1C(=O)NC(=S)Nc1sc2c(c1C#N)CCC(C)C2 (configuration not stated) | -3.3% (inactive)
80 | Cc1ccc(C)c(NC(=S)NNC(=O)c2csc3c2CCC(C)C3)c1 (configuration not stated) | 14.5% (active)
81 | COc1ccc(NC(=O)c2onc(C)c2Cl)cc1 | -22.4% (inactive)
82 | FC(F)(F)c1cnc2c(c1)[nH]c(=S)n2-c1ccc(Cl)cc1 | -2.4% (inactive)
83 | CCOC(=O)Cn1cc(C=O)c2ccccc21 | -12.9% (inactive)
84 | CCc1ccc2[nH]c(O)c(N=Nc3nc(-c4ccccc4)cs3)c2c1 | -16.3% (inactive)
85 | CCC(C)NC(=O)c1c(-c2cc(Cl)c(OC)c(Cl)c2)noc1C (configuration not stated) | -12.6% (inactive)
86 | Cc1ccc(C(=O)NNc2cc(N3CCCC3)nc(N3CCCC3)n2)cc1 | 16.1% (active)
87 | CCCN(CC1CC1)C(=S)Nc1ccccc1F | -17.8% (inactive)
88 | CC(=O)Oc1c(-c2ccco2)oc2ccccc2c1=O | 6.8% (active)
89 | NC(=O)c1nsc(C(=O)N(CC(=O)NCc2ccccc2)c2ccc(F)cc2)c1N | -23.6% (inactive)
90 | CCSc1nc2c(sc3ccccc32)c(=O)n1C(C)C | 30.9% (active)
91 | O=C(NNc1c(F)c(F)cc(F)c1F)c1cc2ccccc2oc1=O | -13% (inactive)
92 | CC(=O)c1ccc(N2CCN(C(=O)Cc3ccccc3)CC2)c(F)c1 | -28% (inactive)
93 | CCC(=O)Nc1nnc(-c2ccccn2)o1 | -22.5% (inactive)
94 | CC[C@@H](C(=O)[C@@H](C)[C@@H](O)[C@H](C)CCc1ccc(C)c(O)c1C(=O)O)[C@H]1O[C@](CC)([C@H]2CC[C@](O)(CC)[C@H](C)O2)C[C@@H]1C | 155% (active)
95 | O=C1c2ccccc2C(=O)N1Cc1nc2ccccc2c(=O)n1CCCn1ccnc1 | -20.6% (inactive)
96 | Cc1cc(NC(=O)CSc2ccc3nnc(-c4cccs4)n3n2)no1 | -20.2% (inactive)
97 | Cc1ccc(NC(=O)CN2C(=O)S/C(=C/c3ccc(-c4cc(C(=O)O)ccc4C)o3)C2=O)cc1C | -24.7% (inactive)
98 | O=C(N/N=C1/C(=O)c2cccc3cccc1c23)c1ccc(Cl)cc1 | 73.4% (active)
99 | O=[N+]([O-])c1ccc(Nc2ccccc2F)nc1 | -2.6% (inactive)
100 | Cc1ccc2c(c1)C1CN(C)CCC1N2C(=S)NC(=O)c1ccc(Br)cc1 (configuration not stated) | -7% (inactive)
101 | COc1ccc(-c2nc3ccc(C(=O)NCC(OC)OC)cc3nc2-c2ccc(OC)c(OC)c2)cc1OC | -22.7% (inactive)
102 | CC(C)CCn1c(SCC(=O)NC2CC2)nc2cc(Cl)ccc2c1=O | -8.5% (inactive)
